We go through 15 molecules from ChEMBL document CHEMBL1961873, “Compounds: GSK PKIS; Assays: Nanosyn kinase panel” (2012).

SMILES strings stand for the structures. Where “and” joins values, the source holds several entries; their conditions need not be identical. Equal entries are not always repeated.
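Further: each figure is a mean percent inhibition of the CDK3/cyclin E complex.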

The experiment deals with CDK3/Cyclin E (Homo sapiens) (UniProt P24864+Q00526). The settings on record: at 1 µM.
CDK3/Cyclin E (Homo sapiens), sequence (P24864 whole entry, looked up): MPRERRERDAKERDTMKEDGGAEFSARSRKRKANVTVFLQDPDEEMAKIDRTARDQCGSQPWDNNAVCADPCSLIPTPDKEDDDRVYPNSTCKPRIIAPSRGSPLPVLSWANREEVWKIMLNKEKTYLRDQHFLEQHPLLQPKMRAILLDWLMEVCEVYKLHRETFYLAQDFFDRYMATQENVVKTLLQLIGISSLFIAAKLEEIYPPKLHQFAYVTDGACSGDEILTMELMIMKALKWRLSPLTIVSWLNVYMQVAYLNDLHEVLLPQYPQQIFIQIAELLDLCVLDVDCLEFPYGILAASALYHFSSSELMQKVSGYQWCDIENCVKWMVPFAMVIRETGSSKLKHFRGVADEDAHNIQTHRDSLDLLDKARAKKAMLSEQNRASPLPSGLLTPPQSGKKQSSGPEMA
CDK3/Cyclin E (Homo sapiens), sequence (Q00526 whole entry, looked up): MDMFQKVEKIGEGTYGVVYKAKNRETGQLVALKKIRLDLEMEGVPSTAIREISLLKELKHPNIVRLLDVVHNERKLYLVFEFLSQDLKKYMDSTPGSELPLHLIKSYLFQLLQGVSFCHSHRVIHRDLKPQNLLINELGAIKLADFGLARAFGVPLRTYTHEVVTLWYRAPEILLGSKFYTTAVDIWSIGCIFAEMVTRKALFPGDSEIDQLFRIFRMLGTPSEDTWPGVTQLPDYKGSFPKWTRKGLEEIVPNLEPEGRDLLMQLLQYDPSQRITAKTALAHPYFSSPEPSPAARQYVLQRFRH
As for `Cc1cc(O)cc(C)c1/C=C/c1cncc(C(N)=O)c1`, the inhibition (in general, the drop in the measured response relative to a control, in per cent) turned out to be 1.41%.
The value for `CC1=C(C(=O)Nc2ccc3[nH]ncc3c2)C(c2ccc(F)cc2)N=C(c2ccc(C(F)(F)F)nc2)N1` (stereo not given) was 1.96%; that for `COc1c(C(N)=O)cc(-c2ccc(Cl)cc2)cc1-c1ccc(S(N)(=O)=O)cc1` was -0.77%; that for `Cc1cc(O)cc(C)c1/C=C/c1cncc(C(=O)OC(C)(C)C)c1` was 1.16%.
`COc1ccc(Nc2ncc(-c3ccccc3)o2)cc1OC`: the inhibition turned out to be 22.2%.
Under `Fc1ccc(Nc2nccc(-c3c(-c4ccc(C(F)(F)F)cc4)nn4ncccc34)n2)cc1F` stands -0.37%; under `O=C(O[C@H]1CN[C@H](C#Cc2cc3ncnc(Nc4ccc(OCc5cccc(F)c5)c(Cl)c4)c3s2)C1)N1CCOCC1`, -3.23%.
Under `COc1ccc2ncn(-c3cc(O[C@H](C)c4ccccc4C(F)(F)F)c(C(N)=O)s3)c2c1` stands -1.57%.
Under `CNC(=O)c1ncccc1Nc1nc(Nc2cc3c(cc2OC)CCCN3C(=O)CN(C)C)nc2[nH]ccc12` stands 1.69%; under `COc1ccccc1-c1cc(/C=C2\C(=O)Nc3ncc(Br)cc32)cc(Br)c1O`, 1.11%; under `c1cnn2ncc(-c3ccnc(NCCCN4CCOCC4)n3)c2c1`, -0.22%.
As to `CCCNc1cccc(-n2ncc3c(N/N=C/c4ccncc4)ncnc32)c1`, the inhibition amounted to 9.63%.
Consider `OCCCNc1nccc(-c2c(-c3ccc(F)cc3)nn3cc(C(F)(F)F)ccc23)n1`, for which the inhibition stood at 0.86%.
The value for `CS(=O)(=O)Nc1ccc(-c2ccc3c(NC(=O)C4CC4)n[nH]c3c2)cc1` was 6.25%; that for `CN1CCC(C(=O)Nc2n[nH]c3nc(-c4ccc(O)cc4)c(Br)cc23)CC1` was 56.1% and 53.4%.
